# Data published in PubChem BioAssay (NCI).
# Several values for one entry are separate records, joined by “and”; a condition that tells them apart may be missing. Equal entries are not always repeated. The panel holds about 83,000 compounds, 20% with a hit somewhere; the sample as a whole holds those more often.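 Treatment: one concentration, 48 hours, 96-well format. Scoring: percent growth, with anything below 10 considered active.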 Activity calls are given as the source filed them.
# System: HL-60(TB) leukemia
# Experiment: NCI-60 one-dose screen, 48 h (100 = growth as untreated, 0 = no growth, -100 = all killed)
# Conditions: 10 µM unless noted
row,Structure (SMILES),growth
1,O=C(NCCCCCCCCCC[P+](c1ccccc1)(c1ccccc1)c1ccccc1)c1ccc(-n2nc(-c3ccccc3O)nc2-c2ccccc2O)cc1,-29.8% (active)
2,O=C(c1ccc(Cl)cc1)C1[C@H](c2ccccc2Cl)[C@@H](c2ccccc2)NC12C(=O)Nc1ccc(Br)cc12 (stereo partly specified),-43.7% (active)
3,O=C1NC(=S)/C(=C/c2cn(-c3ccccc3)nc2-c2ccccc2)S1,21% (inactive)
4,O=C1CCC(N2C(=O)c3cccc(NCCOCCOCCOCCC(=O)NCCCC(=O)NC(c4ccc5c(c4)OCO5)c4cc(Cl)c5cccnc5c4O)c3C2=O)C(=O)C1 (stereo unspecified),-14.1% (active)
5,CCOC(=O)CNC(=O)CN(Cc1ccccc1)C(=O)[C@@]1(C)CCC[C@]2(C)[C@H]3C[C@H]4C(C(C)C)=C[C@]3(CC[C@H]21)[C@@H]1C(=O)OC(=O)[C@@H]14,9.46% (active)
6,CC(C)(C)c1ccc(NCc2cn(-c3ccc(C(=O)O)cc3)nc2-c2ccc(C#N)cc2)cc1,3.14% (active)
7,Cn1ncc2c(N)nc(Oc3ccccc3-c3ccccc3)nc21,-18.4% (active)
8,COc1cc2oc(-c3cccc(NC(=O)[C@H](CC(N)=O)NC(=O)OC(C)(C)C)c3)cc(=O)c2c(OC)c1OC,67.2% (inactive)
9,NC1(c2ccc(-c3ccc4ncnc(NCc5ccccc5)c4c3)cn2)COC1,113% (inactive) and 106% (inactive)
10,COc1cc(Nc2nc(O)c(/C=C3\C=Nc4ccccc43)s2)cc(OC)c1OC,-16% (active)
11,COc1cccc(-c2ccnc(/N=C(\N)Nc3ccc(S(=O)(=O)Nc4nc(C)cc(C)n4)cc3)n2)c1,91.9% (inactive)
